# Source: PubChem (several laboratories)
# sPLA2-III inh: human group III sPLA2 inhibitors, primary screen, biochemical, QFRET, BODIPY PC-A2 liposome substrate. QFRET BODIPY PC-A2 liposome hydrolysis, fluorescence. inhibition, % at 12.2 µM. Group 3 secretory phospholipase A2 (Homo sapiens), Q9NZ20. 0.56% of 370,000 active;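 active = inhibition above mean plus 3 SD of compounds lying within the high and low control bounds, cut at about 19% in these data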;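 also: 0% = median of test compound wells and 100% = no enzyme DMSO wells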
# Target sequence (Q9NZ20 whole entry, looked up): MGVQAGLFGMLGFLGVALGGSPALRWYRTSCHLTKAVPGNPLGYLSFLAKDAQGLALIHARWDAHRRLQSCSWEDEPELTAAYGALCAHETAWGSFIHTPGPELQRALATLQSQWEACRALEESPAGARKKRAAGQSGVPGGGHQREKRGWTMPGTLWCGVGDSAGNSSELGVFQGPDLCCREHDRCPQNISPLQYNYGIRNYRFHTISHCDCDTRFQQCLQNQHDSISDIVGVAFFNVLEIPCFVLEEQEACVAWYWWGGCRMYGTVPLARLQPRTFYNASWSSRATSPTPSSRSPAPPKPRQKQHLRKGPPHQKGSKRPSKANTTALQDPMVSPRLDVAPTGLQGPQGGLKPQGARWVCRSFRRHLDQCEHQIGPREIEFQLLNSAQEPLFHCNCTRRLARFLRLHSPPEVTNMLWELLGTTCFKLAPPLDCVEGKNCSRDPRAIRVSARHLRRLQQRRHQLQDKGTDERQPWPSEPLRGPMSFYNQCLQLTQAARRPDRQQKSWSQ
# PLCb3 inh: human PLC-beta3 inhibitors, primary screen, biochemical, fluorescence. 1-phosphatidylinositol 4,5-bisphosphate phosphodiesterase beta-3 (Homo sapiens), Q01970. Purified PLC-beta3, fluorogenic substrate. inhibition, % at 12.2 µM. 0.18% of 370,000 active. AID 720704, 2013; in the data active = inhibition above about 11%;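 also: 0% = median of compound wells on plate and 100% = full blocker control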
# HIF activator: HIF pathway transcriptional activators, primary screen, cell-based, U2OS HRE-luciferase, luminescence | U2OS HRE-luciferase reporter; normalized: DMSO 0%, desferrioxamine 100% | activation, % at 7.5 µM (by protocol) | 0.32% of 300,000 active;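 active = mean activation of at least 10% of the iron chelator positive control signal, with at least half of replicates also reaching 10%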
# AHR act: AHR activators, primary screen, cell-based, luminescence, luciferase reporter, human. Aryl hydrocarbon receptor (Homo sapiens), P35869. activation, % at 5 µM. 2.5% of 320,000 active. AHR-responsive luciferase reporter cells; in the data active = activation above about 47%;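 also: 0% = vehicle wells and 100% = reference agonist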
# Yeast superoxide: reduction of superoxide in aged yeast, primary screen, HTS; S. cerevisiae aged cells, superoxide DHE fluorescence; hits give low values; superoxide response (% of plate mean), % at 10 µM; 0.18% of 330,000 active; AID 2690, 2010;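 active = superoxide response under a set limit, about three screen SD below normal, cut at about 65% in these data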;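 also: yeast aged for seven days with compound at 30 °C before DHE staining; 100% = average MFI of all compound-treated wells on the plate with controls excluded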
# PLCg1 inh: PLC-gamma1 enzyme inhibitors, primary screen, biochemical, fluorescence, purified enzyme | fluorogenic substrate | inhibition, % at 12.2 µM | 0.84% of 370,000 active | AID 720700, 2013; in the data active = inhibition above about 9.5%
# Superoxide pick: superoxide lowering in aged yeast cells, confirmation, cherry picked compounds | shares compounds with Yeast superoxide | superoxide response (% of plate), % at 10 µM | 1% of 850 active | S. cerevisiae aging, superoxide DHE fluorescence; hits give low values | AID 434994, 2010;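 active = superoxide signal below 65% of the plate average of sample wells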;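 also: cells aged with compound for 7 days at 30 degrees C before staining; 100% equals mean DHE fluorescence of all compound wells on the plate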
# DHE fluor count: DHE quenching or ROS scavenging interference in aged yeast, artefact control for yeast caloric restriction mimetic project, S. cerevisiae BY4741, flow cytometry; 850 tested, under 10 active; fluorescence response, % at 10 µM; DHE fluorescence; hits give low values; shares compounds with Yeast superoxide;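 active = fluorescence response below 15%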;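 also: percent of the mean fluorescence averaged over all compound wells on the plate; lower means stronger quenching of DHE signal or ROS scavenging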
# Numbers without * were called inactive; . = not tested or not shown. Sampled rows, rich in hits. Any-hit rate of the full collection: about 3.9%.
SMILES,sPLA2-III inh,PLCb3 inh,HIF activator,AHR act,Yeast superoxide,PLCg1 inh,Superoxide pick,DHE fluor count
CC(=O)c1ccc(N/N=C(/C(N)=O)C2=NC(C)(C)Cc3ccccc32)cc1,0.7,5.0,-0.8,35.2,94.8,8.5,.,.
CCOC(=O)c1sc2nc(C)nc(SC(C)C(=O)NC3CC3)c2c1C (stereo not given),13.5,-3.1,.,1.6,104.7,0.7,.,.
Cc1ccc(-c2nn3c(C)nnc3s2)cc1NC(=O)c1cccs1,0.5,0.2,0.0,28.8,99.1,1.5,.,.
COc1cc(OC)cc(C(C)c2ccc(-c3ccccc3)cc2)c1 (stereo not given),-10.4,-1.6,.,.,.,-2.3,.,.
COc1ccc(/C=C/C=C2\NC(=S)NC2=O)cc1,2.5,-5.9,0.7,4.0,108.9,-3.4,.,.
CSc1nnc(C)c(/C=C/Nc2ccc(F)cc2)n1,1.1,-6.1,-0.3,37.3,100.8,3.8,.,.
CCn1c2ccccc2c2cc(NC(=O)CC(C)=O)ccc21,-30.1,1.1,-0.3,57.1*,95.4,-0.3,100.5,93.4
Cc1ccccc1NC(=O)c1sc(NC(=O)C2CC2)nc1C,4.9,-0.8,0.9,3.8,102.9,0.3,.,.
CCN(CC)S(=O)(=O)c1ccc(OC)c(NC(=O)c2ccc([N+](=O)[O-])cc2)c1,4.7,5.0,-0.3,3.1,95.6,0.3,.,.
Cc1ccc(CNC(=O)c2cc(Cl)cc(Cl)c2)n1C,-1.8,-24.7,-1.0,12.0,108.5,-14.8,.,.
COc1cc(SC)ccc1C(=O)N1CCN(c2ccccc2F)CC1,2.5,-2.2,-0.7,5.2,121.0,2.9,120.1,119.0
CC(=O)Nc1ccc(S(=O)(=O)N(C)c2ccc(O)cc2)cc1,-4.2,4.1,-23.7,0.7,94.4,-0.9,.,.
COc1ccccc1OCC(=O)/C=C1/N(C)c2ccccc2C1(C)C,0.6,-115.3,-0.4,15.6,97.1,-71.5,.,.
CC1(C)CC(NCc2cccc([N+](=O)[O-])c2)CC(C)(C)N1,4.6,0.8,1.1,-0.4,62.2*,-2.2,112.2,88.4
O=C(CSc1ccc(-c2ccccn2)nn1)Nc1ccc(F)c(F)c1,0.6,-8.3,6.3,7.8,99.1,0.7,137.4,115.3
COC[C@@H](O)[C@H]1OCc2cccc(OC)c2[C@@H]1/C=C/c1ccccc1,-0.6,2.0,.,.,.,5.8,.,.
O=C(CSc1ccc(-c2ccccn2)nn1)Nc1ccc(F)cc1F,-2.7,-6.1,0.0,9.1,107.7,0.3,103.2,106.3
O=C(/C=C/c1ccc(OC2CSC2)cc1)c1ccc(Cl)cc1,-1.8,4.1,0.6,4.3,62.9*,2.3,99.3,86.3
CCCNC(=O)N1CC[C@H]2[C@@H]1c1cc(-c3ccc(F)cc3)ccc1N(C)[C@H]2CO,4.8,-66.1,.,.,.,-61.4,.,.
COc1ccc(OCc2nn3c(-c4ccccc4)nnc3s2)cc1,10.5,1.1,.,.,.,-0.3,.,.
Cc1ccc(N=C2NC(=O)/C(=C/c3cccs3)S2)cc1C,-19.4,-8.9,1.0,6.0,59.4*,-9.4,93.5,90.4
COC(=O)[C@]12C[C@H](CC(=O)N3CCOCC3)C(=O)N(CCC3=CCCCC3)C1=C[C@H](C1CCCC1)O[C@@H]2C,-3.6,0.9,.,.,.,-0.7,.,.
OCCOCCn1c2ccccc2c2ccccc21,-10.3,5.0,-0.3,3.1,79.6,4.3,95.0,91.9
c1ccc(-c2cccc(-c3ccccn3)n2)nc1,.,.,211.7*,-7.1,62.9*,.,76.1,118.5
CC(c1c[nH]c2ccccc12)c1cn(C)c2ccccc12 (stereo not given),-31.5,-11.3,.,.,.,-7.5,.,.
COc1cc(OC)nc(Nc2nc(C(N)c3ccccc3Cl)cs2)n1 (stereo not given),10.9,0.3,.,.,.,3.2,.,.
